Compounds without any hit were thinned out: in the full panel of roughly 83,000, 20% have a hit.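 96-well plates, one dose, 48 hours. Percent growth reported; active if below 10.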 Unmarked numbers belong to inactive results. The source made the active and inactive calls.

From PubChem BioAssay (NCI) come the findings set out here.

For this test, the system named is T-47D breast. Description: NCI-60 one-dose screen, 48 h (100 = growth as untreated, 0 = no growth, -100 = all killed). The settings on record: 10 µM unless noted. On the procedure:
Growth inhibition of the T-47D human tumor cell line is measured as a screen for anti-cancer activity. Cells are grown in 96 well plates and exposed to the test compound for 48 hours. Compounds are tested at a single concentration, which is 10^-5 M for most compounds. The reported endpoint is percent growth (GI% or GIPRCNT), where numbers from 0 - 100% represent growth inhibition, and numbers from -100% - 0 represent cell death. For example, a value of 40 represents 60% growth inhibition. A value of 0 means no net growth occurred over the course of the experiment. A value of -40 indicates 40% of cells at the beginning of the experiment died by the end of the experiment. A value of -100 means all cells are dead at the end of the experiment.
NCI-60 Human Tumor Cell Lines Screen was performed using the standard one-dose NCI protocol, which is described in more detail at https://dtp.cancer.gov/discovery_development/nci-60/default.htm.
Compounds with GIPRCNT values below 10 were considered active. Activity score was based on GIPRCNT using the following formula: […]
Score is 0 for GIPRCNT values of 100 or above, 50 for GIPRCNT values of 0, and 100 for GIPRCNT values of -100.
With `C=C1C(=O)O[C@H]2[C@H]1CC/C(COC(=O)/C=C\C(=O)NCc1ccc(Cn3c(=O)sn(CCCC)c3=O)cc1)=C\CC[C@@]1(C)O[C@@H]21`, the growth was -39% (active).

For `COc1cc(/C=C/c2nc(Nc3ccc(S(=O)(=O)Nc4cc(C)on4)cc3)c3ccccc3n2)ccc1O`, the growth was 58.4%. The figure for `O=C(O)c1ccccc1C(=O)Nc1ccc(Cl)cc1` is 87.2%; for `CCO/C=N/C1=C(C#N)C(c2ccc(OC)cc2)c2c(c3ccccc3n(C)c2=O)O1` (stereo not given) it is 101%; for `Oc1[nH]c2ccccc2c1/C=c1/cc2c(c(-c3ccc(F)cc3)n1)=Nc1ccccc1-2` it is -37.1% (active). Turning to `COc1cc2c(cc1OC)-c1ccc3cc4c(cc3c1N(CCCN1CCCCC1)C2)OCO4`, the growth was 59.2%. Turning to `COc1ccc(CN2C(=O)/C(=C\c3cc(OC)c(OC)c(OC)c3)c3ccccc32)cc1`, the growth was -2.48% (active). In the case of `CCc1c(C(=O)N[C@@H]2c3cc(Cl)ccc3CC[C@@H]2O)[nH]c(C)c1C(C)=O`, the growth was 70.4%.

Consider `CCCCCCNc1cc(C)nc2ccc(OC)cc12`, for which the growth was 52.1%. As to `CCCCCCCSc1ccc(C(=O)O)cc1`, the growth was 107%. As to `C[C@]12CCC(=O)C[C@H]1CC[C@@H]1[C@@H]2CC[C@@]2(C)[C@H]1CC[C@]2(O)C(=O)CO`, the growth was 99.5%. For `O=C(NCc1cn(Cc2cccc(Oc3ccccc3)c2)nn1)c1cccnc1NCc1ccc(Cl)cc1`, the growth is 31.9%. For the molecule `COc1ccc(/C(C)=C(\c2ccc(Cl)cc2)c2ccc(OCCN3CCCC3)cc2)cc1F`, the growth was 50.7%. The figure for `O=C1CSC(c2ccccc2)N1c1ccccc1` (stereo not given) is 103%; for `OC(CBr)c1ccnc2ccccc12` (stereo not given) it is 89.1%. The figure for `COc1cc(C2CC(=O)Nc3n[nH]c(-c4ccccc4)c32)cc(OC)c1OC` (stereo not given) is 67.3%; for `Cc1c2c(cn1Cc1ccccc1)CCc1cn(C)nc1-2` it is 87.9%; for `CCC(C)NCc1ccccc1` (stereo not given) it is 89.4%. As for `C#CC[C@H](N)C(=O)O`, the growth is 102% [20 µM].

As to `Cc1cc(=O)c2cc3nc(-c4cccnc4)oc3c(Br)c2o1`, the growth is 201%. In the case of `CN(C)c1ccc(/C=C/c2c(F)cccc2F)cc1`, the growth was 58.3%. In the case of `CN(C)CN1CCN(c2ccc3nc(-c4ccc5nc(-c6ccc(C(F)(F)F)cc6)[nH]c5c4)[nH]c3c2)CC1` it was 61.4%; in that of `O=C(O)C1C[C@](O)(c2ccc(F)cc2)[C@@H](c2ccc(F)cc2)O1` (stereo not given in full), 88.2%. In the case of `O=C1C2=C(CCN(Cc3ccccc3)C2)N2CCN=C2N1Cc1ccc(C(F)(F)F)cc1`, the growth is 24.1%. For `CCOC(=O)c1nnn(C(Cc2ccccc2Cl)C(=O)OCC)c1C` (stereo not given), the growth was 97.6%. In the case of `CCCCC1COc2cccc3c(SCC(=O)N(C)c4cccc(Cl)c4)cc[n+]1c23` (stereo not given), the growth is 107%. In the case of `COc1ccc2c(c1)/C(=C\c1sc(=S)[nH]c1O)C(C(=O)O)=N2` it was 94.3%; in that of `CCN(CC)CCOC(=O)Nc1ccccc1Cl`, 98.6%; in that of `CCn1c(Sc2nnc(NC(=O)CSC(=S)N3CCCCC3)s2)nc2c1c(=O)n(C)c(=O)n2C`, 86.9%. As for `CCc1nc2ccccc2[nH]1`, the growth is 123%. In the case of `COc1ccc(OC)c(C(=O)Nc2cccc(-c3cc(=O)c4ccccc4o3)c2)c1` it was 85.6%. Consider `c1ccc(-c2oc3ccccc3c2-c2ccccc2)cc1`, for which the growth is 75.7%. Turning to `Cc1ccc2c(n1)C(=O)C(Oc1ccc(F)cc1)=CC2=O`, the growth is 40%. Consider `N#C/C=C(\c1ccc([N+](=O)[O-])cc1)n1nnc2cc(Cl)c(Cl)cc21`, for which the growth is 28.5%. The figure for `O=C1c2ccccc2C2(c3ccc(O)cc3)c3ccccc3Oc3cccc1c32` (stereo not given) is 21.8%; for `Cc1cn(C2CCCCC2)c(=O)[nH]c1=O` it is 108%; for `COc1ccc(-n2sc(=O)n(Cc3ccc(COC(=O)C(C)c4ccc(CC(C)C)cc4)cc3)c2=O)cc1` (stereo not given) it is 10.6%. Regarding `NC(=S)N/N=C/C(=O)O`, the growth is 40.9%. The figure for `Cc1nn(-c2ccccc2)c2c1C(c1ccc([N+](=O)[O-])cc1)C(C#N)=C(N)O2` (stereo not given) is 98.4%; for `O=[N+]([O-])c1ccccc1C(O)Cc1ccc2ccccc2n1` (stereo not given) it is 88.6%.
